Experimental findings from PubChem BioAssay (NCATS) are described below.

Unmarked numbers belong to inactive results. Inconclusive results are not listed. Calls of active or inactive are those of the source. Calls follow the shape of the dose curve; as a rule, active = well fitted inhibition curve with a large enough effect; inconclusive = small, poorly fitted or top-dose-only effect; inactive = flat fitted curve, though single readings scatter.

Sequence of Phospholipid hydroperoxide glutathione peroxidase GPX4 (Homo sapiens) (P36969 whole entry, looked up): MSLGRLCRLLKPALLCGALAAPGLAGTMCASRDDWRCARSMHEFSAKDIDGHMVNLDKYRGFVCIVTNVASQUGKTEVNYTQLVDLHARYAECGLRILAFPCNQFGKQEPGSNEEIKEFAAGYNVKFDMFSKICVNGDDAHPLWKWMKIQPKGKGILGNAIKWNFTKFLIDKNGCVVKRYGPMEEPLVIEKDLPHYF

One test concerns the target Phospholipid hydroperoxide glutathione peroxidase GPX4 (Homo sapiens) (UniProt P36969). As to the kind of experiment: Primary qHTS Assay for Inhibitors of Recombinant Selenoprotein Glutathione Peroxidase 4 (GPX4) (AID 1845192). Also: nearly all actives have a fitted effect of over 65% in size. Also: potency is read from the fitted curve at half-maximal effect. As to activity change, negative = inhibition: % is scaled to controls: 0 for no effect and ±100 for the full control effect. The following applies: recombinant GPX4, GR-coupled NADPH fluorescence, 15 min; series mostly up to 50 µM; activity change, negative = inhibition: at the top concentration. In outline: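 Steps: GPX4 plus compound, 30 min RT; add GR/GSH/NADPH master mix; start with cumene hydroperoxide; read 340/450 nm fluorescence at 0 and 15 min. Finals were 200 nM GPX4, 1 mM GSH, 0.5 mM CHP, 0.5 mM NADPH, 100 nM GR.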
Take `COc1cc(OC2CCN(C)CC2)ccc1Nc1ncc2c(n1)n(C1CCCC1)c(=O)n2C`: the result was inactive.

Regarding `CCN1CCN(Cc2ccc(-c3cc4c(N[C@H](C)c5ccccc5)ncnc4[nH]3)cc2)CC1`, the Potency is 22.7 µM (active).

For the compound `COc1cc2c(cc1-c1c(C)noc1C)ncc1[nH]c(=O)n([C@H](C)c3ccccn3)c12`, the “activity change, negative = inhibition” value is 0.747%.

Regarding `Cc1cc(Nc2cc(NC(=O)c3c(Cl)cccc3Cl)ccn2)nc(N)n1`, the “activity change, negative = inhibition” value was -15%.

The target of a further test is Luciferin 4-monooxygenase (Photinus pyralis) (UniProt P08659). Put plainly: Primary firefly luciferase (FLuc) qHTS assay for identification of artifact compounds. (AID 1845220). Also: nearly all actives have a fitted effect of over 60% in size.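 As to activity change, negative = inhibition: plate controls were DMSO vehicle for no effect and no enzyme for full effect.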 The following applies: purified firefly luciferase, luminescence, 5 min; series mostly up to 54.1 µM; activity change, negative = inhibition: at the top concentration. In outline: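 Enzymatic FLuc inhibition assay: compounds pre-exposed to luciferin/ATP (10 uM each) for 15 min, then purified P. pyralis enzyme at 10 nM added. Read-out: luminescence at 5 min.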
Background: qHTS replaces the single test concentration by a dilution series.
`C[C@]1(CO)CN(c2cc(C(=O)Nc3ccc4c(c3)-c3c(c(C(N)=O)nn3-c3ccc(F)cc3)CC4)c(Cl)cn2)C[C@@]1(C)CO`: the “activity change, negative = inhibition” value is 2.9%.

Regarding `Cc1cc(C(=O)N2CCN(c3cccc(Cl)c3)CC2)n(-c2ccccc2)n1`, the “activity change, negative = inhibition” value is -3.65%.

As to `CNC(=O)c1ccccc1Nc1nc(Nc2ccc(N3CCOCC3)cc2OC)ncc1Cl`, the outcome was inactive.

For `CC(C)Nc1cc(C(F)(F)F)cc2nc(NC(=O)c3cccnc3)nn12`, the call was inactive.

As to `CC(C)CC(=O)Nc1n[nH]c2c1CN(C(=O)C1CCN(C)CC1)C2(C)C`, the “activity change, negative = inhibition” value is -4.25%.

For the compound `Cn1cc(-c2[nH]c3cc(NC(=O)[C@H](N)C4CCCCC4)cc4c3c2C=NNC4=O)cn1`, the outcome was inactive.

As to `CCCCCCCCCC(=O)N[C@@H](Cc1c[nH]c2ccccc12)C(=O)N[C@H](CC(N)=O)C(=O)N[C@@H](CC(=O)O)C(=O)N[C@@H]1C(=O)NCC(=O)N[C@@H](CCCN)C(=O)N[C@@H](CC(=O)O)C(=O)N[C@H](C)C(=O)N[C@@H](CC(=O)O)C(=O)NCC(=O)N[C@H](CO)C(=O)N[C@@H]([C@@H](C)CC(=O)O)C(=O)N[C@@H](CC(=O)c2ccccc2N)C(=O)O[C@@H]1C`, the “activity change, negative = inhibition” value was -6.17% [at 25.7 µM].

Take `CC1(C)CCC(c2ccc(Cl)cc2)=C(CN2CCN(c3ccc(C(=O)NS(=O)(=O)c4ccc(N[C@H](CCN5CCOCC5)CSc5ccccc5)c(S(=O)(=O)C(F)(F)F)c4)cc3)CC2)C1`: the “activity change, negative = inhibition” value was -7.5%.

As for `CS(=O)(=O)N1CCN(Cc2cc3nc(-c4cccc5[nH]ncc45)nc(N4CCOCC4)c3s2)CC1`, the “activity change, negative = inhibition” value is -6.47%.

On to `O=C(c1cncc(Br)c1)N1CCC(N2CCCC2)CC1`, for which the outcome was inactive.

Turning to `COc1c(OCCCN2CCOCC2)ccc2c3n(c(=NC(=O)c4cnc(N)nc4)nc12)CCN3`, the activity change, negative = inhibition is -4.27% [at 11.6 µM].

As for `CN(C)Cc1c(C(=O)NCCOc2ccc(C(=O)NO)cc2)oc2ccccc12`, the “activity change, negative = inhibition” value was 3.52%.

On to `COC(=O)c1ccc2c(C(=Nc3ccc(N(C)C(=O)CN4CCN(C)CC4)cc3)c3ccccc3)c(O)[nH]c2c1`, for which the “activity change, negative = inhibition” value is 0.163%.

For `COc1cc(C(=O)N2CCC(N3CCN(C)CC3)CC2)ccc1Nc1ncc2c(n1)N(C)c1ccccc1C(=O)N2C`, the “activity change, negative = inhibition” value was 4.04%.

For the compound `CCCNC(=O)Nc1ccc(Oc2ncnc3cc(OC)c(OC)cc23)cc1Cl`, the result was inactive.

Regarding `CCNC(=O)Nc1ccc2ncc(Nc3ccc(C)cc3)nc2n1`, the “activity change, negative = inhibition” value was 1.15%.

With `CNC(=O)c1ccc(-c2cnc3ncc(Cc4ccc5ncccc5c4)n3n2)cc1F`, the “activity change, negative = inhibition” value is -7%.

For the compound `CCc1cc2c(cc1N1CCC(N3CCOCC3)CC1)C(C)(C)c1[nH]c3cc(C#N)ccc3c1C2=O`, the “outcome” value is “inactive [at 25.7 µM]”.

On to `COc1cc2c(cc1-c1c(C)noc1C)ncc1[nH]c(=O)n([C@H](C)c3ccccn3)c12`, for which the “activity change, negative = inhibition” value is -13.6%.
